# Source: paper PMC7862700, “An all-to-all approach to the identification of sequence-specific readers for epigenetic DNA modifications on cytosine”
# Tests used:
# Assay in all cases: DAPPL (digital affinity profiling via proximity ligation, sequencing); 10 mM Tris-HCl pH 7.5, 50 mM NaCl, 1 mM DTT, 4% glycerol, room temperature, 30 min; GST-TFs on glutathione beads, 16-mer random dsDNA library, 0.1% formaldehyde crosslink after washing; high values mean tight binding
# [1] = biological target: T1, FEV (Homo sapiens, UniProt Q99581 1-238); details: protein: recombinant; tags: N-terminal GST; dsDNA, one strand shown
# T1 sequence: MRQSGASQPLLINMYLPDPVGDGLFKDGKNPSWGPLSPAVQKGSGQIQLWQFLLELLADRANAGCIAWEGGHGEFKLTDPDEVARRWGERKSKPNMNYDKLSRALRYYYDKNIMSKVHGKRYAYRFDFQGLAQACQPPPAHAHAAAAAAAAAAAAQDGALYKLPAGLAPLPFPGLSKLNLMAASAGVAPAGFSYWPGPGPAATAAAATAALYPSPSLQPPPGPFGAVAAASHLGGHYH
# Summary of the method: (§1)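 Human transcription factors carrying a GST fusion were produced in yeast, bound to glutathione beads, tagged with DNA barcodes and pooled together with a tag-only sample. Each pool was held with 200 nmole of a random double-stranded 16-mer DNA library in Tris/NaCl/DTT/glycerol buffer for 30 min at room temperature, then washed, crosslinked in 0.1% formaldehyde, proximity-ligated with BsaI/T4 ligase (1 h, 37 °C), PCR-amplified and sequenced on an Illumina NextSeq500. Binding signal is the read frequency of each hexamer for a given factor divided by its frequency in the tag-only sample.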
# [2] = biological target: ETV5 (Homo sapiens, UniProt P41161 1-510); details: protein: recombinant; tags: N-terminal GST; dsDNA, one strand shown
# Summary of the method: as §1
# [3] = biological target: HSF1 (Homo sapiens, UniProt Q00613 1-529); details: protein: recombinant; tags: N-terminal GST; chain copies: 3; dsDNA, one strand shown
# Summary of the method: as §1
# [4] = biological target: T2, SPIC (Homo sapiens, UniProt Q8N5J4 1-248); details: protein: recombinant; tags: N-terminal GST; dsDNA, one strand shown
# T2 sequence: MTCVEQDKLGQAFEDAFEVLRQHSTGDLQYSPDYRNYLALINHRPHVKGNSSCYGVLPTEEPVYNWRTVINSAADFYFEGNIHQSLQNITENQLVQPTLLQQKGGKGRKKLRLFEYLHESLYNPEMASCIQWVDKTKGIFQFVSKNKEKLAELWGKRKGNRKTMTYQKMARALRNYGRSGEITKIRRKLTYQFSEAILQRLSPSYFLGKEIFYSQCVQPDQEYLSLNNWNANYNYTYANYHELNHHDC
# Summary of the method: as §1
# [5] = biological target: ELF4 (Homo sapiens, UniProt Q99607 1-663); details: protein: recombinant; tags: N-terminal GST; dsDNA, one strand shown
# Summary of the method: as §1
# [6] = biological target: T3, ELK4 (Homo sapiens, UniProt P28324-2 1-405); details: protein: recombinant; tags: N-terminal GST; dsDNA, one strand shown
# T3 sequence: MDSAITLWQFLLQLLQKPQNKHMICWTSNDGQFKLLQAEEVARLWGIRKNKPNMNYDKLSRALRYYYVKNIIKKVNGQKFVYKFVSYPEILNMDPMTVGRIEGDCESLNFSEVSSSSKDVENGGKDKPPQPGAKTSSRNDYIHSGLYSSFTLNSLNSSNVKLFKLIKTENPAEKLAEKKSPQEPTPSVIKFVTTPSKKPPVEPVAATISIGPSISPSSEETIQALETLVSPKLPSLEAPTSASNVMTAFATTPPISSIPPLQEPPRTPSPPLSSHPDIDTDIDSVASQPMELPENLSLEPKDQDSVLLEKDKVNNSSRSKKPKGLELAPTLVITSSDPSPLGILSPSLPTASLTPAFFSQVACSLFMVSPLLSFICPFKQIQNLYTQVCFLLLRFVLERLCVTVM
# Summary of the method: as §1
# [7] = biological target: T4, ETV2 (Homo sapiens, UniProt O00321 1-342); details: protein: recombinant; tags: N-terminal GST; dsDNA, one strand shown
# T4 sequence: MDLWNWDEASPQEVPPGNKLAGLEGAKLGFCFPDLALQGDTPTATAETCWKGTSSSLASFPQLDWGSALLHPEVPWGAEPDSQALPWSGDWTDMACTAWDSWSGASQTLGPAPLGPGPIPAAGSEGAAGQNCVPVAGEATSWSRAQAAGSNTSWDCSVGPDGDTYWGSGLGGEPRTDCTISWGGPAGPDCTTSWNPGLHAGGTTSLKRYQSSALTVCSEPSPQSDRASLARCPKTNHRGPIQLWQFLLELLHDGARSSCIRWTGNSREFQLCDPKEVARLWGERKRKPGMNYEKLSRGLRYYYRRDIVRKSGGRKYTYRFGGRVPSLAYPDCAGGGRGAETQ
# Summary of the method: as §1
# [8] = biological target: T5, ELF3 (Homo sapiens, UniProt P78545 1-371); details: protein: recombinant; tags: N-terminal GST; dsDNA, one strand shown
# T5 sequence: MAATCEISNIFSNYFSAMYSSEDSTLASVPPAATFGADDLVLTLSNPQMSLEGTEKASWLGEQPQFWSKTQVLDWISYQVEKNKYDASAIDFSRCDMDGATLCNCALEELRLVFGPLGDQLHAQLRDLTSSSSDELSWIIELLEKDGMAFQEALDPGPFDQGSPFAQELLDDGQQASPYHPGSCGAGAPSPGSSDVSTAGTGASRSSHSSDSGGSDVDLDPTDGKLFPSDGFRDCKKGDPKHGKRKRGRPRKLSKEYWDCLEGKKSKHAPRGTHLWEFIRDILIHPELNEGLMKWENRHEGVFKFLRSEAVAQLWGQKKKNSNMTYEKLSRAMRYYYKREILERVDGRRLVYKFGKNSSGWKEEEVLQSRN
# Summary of the method: as §1
# [9] = biological target: CRX (Homo sapiens, UniProt O43186 1-299); details: protein: recombinant; tags: N-terminal GST; dsDNA, one strand shown
# Summary of the method: as §1
# [10] = biological target: ETV1 (Homo sapiens, UniProt P50549 1-477); details: protein: recombinant; tags: N-terminal GST; dsDNA, one strand shown
# Summary of the method: as §1
# [11] = biological target: T6, ERF (Homo sapiens, UniProt P50548 1-548); details: protein: recombinant; tags: N-terminal GST; dsDNA, one strand shown
# T6 sequence: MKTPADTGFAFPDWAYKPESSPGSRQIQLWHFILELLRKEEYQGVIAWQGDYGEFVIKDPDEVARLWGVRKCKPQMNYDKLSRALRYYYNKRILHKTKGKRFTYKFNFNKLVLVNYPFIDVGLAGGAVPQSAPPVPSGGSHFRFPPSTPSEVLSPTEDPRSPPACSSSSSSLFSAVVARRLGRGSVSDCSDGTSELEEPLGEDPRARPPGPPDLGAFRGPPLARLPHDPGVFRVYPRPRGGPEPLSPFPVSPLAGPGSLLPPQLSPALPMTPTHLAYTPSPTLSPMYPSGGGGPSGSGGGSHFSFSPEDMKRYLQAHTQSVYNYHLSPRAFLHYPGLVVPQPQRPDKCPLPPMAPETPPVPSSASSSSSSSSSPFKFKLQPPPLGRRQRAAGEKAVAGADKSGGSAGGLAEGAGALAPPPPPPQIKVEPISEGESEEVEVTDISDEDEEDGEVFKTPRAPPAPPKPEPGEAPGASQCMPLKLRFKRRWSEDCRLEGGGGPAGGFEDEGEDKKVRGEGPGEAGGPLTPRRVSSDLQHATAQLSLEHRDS
# Summary of the method: as §1
# [12] = biological target: T7, ETV3L (Homo sapiens, UniProt Q6ZN32 1-361); details: protein: recombinant; tags: N-terminal GST; dsDNA, one strand shown
# T7 sequence: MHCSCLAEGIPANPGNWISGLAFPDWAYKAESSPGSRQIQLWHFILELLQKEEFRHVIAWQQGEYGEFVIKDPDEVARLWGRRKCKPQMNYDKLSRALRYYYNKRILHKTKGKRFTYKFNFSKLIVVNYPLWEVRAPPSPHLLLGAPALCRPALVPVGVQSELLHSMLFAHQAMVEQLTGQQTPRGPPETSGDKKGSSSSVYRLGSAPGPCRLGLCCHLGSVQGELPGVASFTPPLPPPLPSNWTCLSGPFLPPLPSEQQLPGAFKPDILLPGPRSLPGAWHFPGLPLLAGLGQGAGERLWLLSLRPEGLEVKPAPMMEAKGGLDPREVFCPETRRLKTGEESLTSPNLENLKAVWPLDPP
# Summary of the method: as §1
# [13] = biological target: T8, ETS2 (Homo sapiens, UniProt P15036 1-469); details: protein: recombinant; tags: N-terminal GST; dsDNA, one strand shown
# T8 sequence: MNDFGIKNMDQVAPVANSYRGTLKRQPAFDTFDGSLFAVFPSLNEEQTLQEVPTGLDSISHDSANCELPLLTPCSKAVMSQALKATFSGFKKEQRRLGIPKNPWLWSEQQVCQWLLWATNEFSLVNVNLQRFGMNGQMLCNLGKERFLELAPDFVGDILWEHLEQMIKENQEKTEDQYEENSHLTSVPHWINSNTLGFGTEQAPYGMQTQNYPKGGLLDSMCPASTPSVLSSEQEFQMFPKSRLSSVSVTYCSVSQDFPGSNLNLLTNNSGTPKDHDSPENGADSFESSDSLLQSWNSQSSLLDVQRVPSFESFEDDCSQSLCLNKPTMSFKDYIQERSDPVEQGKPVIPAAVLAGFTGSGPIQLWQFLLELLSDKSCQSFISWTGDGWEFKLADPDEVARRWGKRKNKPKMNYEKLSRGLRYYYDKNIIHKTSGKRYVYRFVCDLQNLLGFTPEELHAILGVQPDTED
# Summary of the method: as §1
# [14] = biological target: T9, SPDEF (Homo sapiens, UniProt O95238 1-335); details: protein: recombinant; tags: N-terminal GST; dsDNA, one strand shown
# T9 sequence: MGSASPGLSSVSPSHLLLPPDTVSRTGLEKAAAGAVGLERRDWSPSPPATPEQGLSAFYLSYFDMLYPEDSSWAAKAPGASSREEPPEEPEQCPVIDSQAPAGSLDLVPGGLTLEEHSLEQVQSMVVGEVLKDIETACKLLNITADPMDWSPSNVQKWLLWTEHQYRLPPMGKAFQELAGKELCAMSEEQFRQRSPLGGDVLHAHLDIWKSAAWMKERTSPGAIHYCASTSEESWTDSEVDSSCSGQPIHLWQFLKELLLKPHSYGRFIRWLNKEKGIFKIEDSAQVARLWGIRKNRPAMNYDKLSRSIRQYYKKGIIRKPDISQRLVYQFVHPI
# Summary of the method: as §1
# [15] = biological target: T10, ETV7 (Homo sapiens, UniProt Q9Y603 1-341); details: protein: recombinant; tags: N-terminal GST; dsDNA, one strand shown
# T10 sequence: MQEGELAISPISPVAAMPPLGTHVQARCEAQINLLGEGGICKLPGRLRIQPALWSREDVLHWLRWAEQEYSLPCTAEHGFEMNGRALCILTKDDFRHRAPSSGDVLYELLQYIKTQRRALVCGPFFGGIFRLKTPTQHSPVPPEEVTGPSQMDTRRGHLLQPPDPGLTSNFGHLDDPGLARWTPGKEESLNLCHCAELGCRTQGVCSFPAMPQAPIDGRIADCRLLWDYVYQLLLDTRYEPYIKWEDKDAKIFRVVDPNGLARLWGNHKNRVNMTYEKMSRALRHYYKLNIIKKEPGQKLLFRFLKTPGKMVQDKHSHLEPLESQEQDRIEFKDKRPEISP
# Summary of the method: as §1
# [16] = biological target: T11, ELF5 (Homo sapiens, UniProt Q9UKW6-2 1-255); details: protein: recombinant; tags: N-terminal GST; dsDNA, one strand shown
# T11 sequence: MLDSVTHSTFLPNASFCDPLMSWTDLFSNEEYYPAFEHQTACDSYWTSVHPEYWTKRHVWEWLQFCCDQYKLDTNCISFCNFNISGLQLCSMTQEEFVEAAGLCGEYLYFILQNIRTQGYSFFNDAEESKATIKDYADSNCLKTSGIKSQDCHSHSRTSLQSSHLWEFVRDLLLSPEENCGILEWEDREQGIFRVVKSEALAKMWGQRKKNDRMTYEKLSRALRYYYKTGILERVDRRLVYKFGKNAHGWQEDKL
# Summary of the method: as §1
# [17] = biological target: T12, ETV3 (Homo sapiens, UniProt P41162-2 1-143); details: protein: recombinant; tags: N-terminal GST; dsDNA, one strand shown
# T12 sequence: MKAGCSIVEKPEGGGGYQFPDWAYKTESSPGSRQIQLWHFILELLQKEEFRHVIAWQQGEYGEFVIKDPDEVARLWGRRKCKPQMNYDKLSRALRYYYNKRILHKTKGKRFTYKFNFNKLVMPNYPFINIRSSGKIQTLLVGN
# Summary of the method: as §1
# [18] = biological target: ETV6 (Homo sapiens, UniProt P41212 1-452); details: protein: recombinant; tags: N-terminal GST; dsDNA, one strand shown
# Summary of the method: as §1
# HSF1, sequence (Q00613 whole entry): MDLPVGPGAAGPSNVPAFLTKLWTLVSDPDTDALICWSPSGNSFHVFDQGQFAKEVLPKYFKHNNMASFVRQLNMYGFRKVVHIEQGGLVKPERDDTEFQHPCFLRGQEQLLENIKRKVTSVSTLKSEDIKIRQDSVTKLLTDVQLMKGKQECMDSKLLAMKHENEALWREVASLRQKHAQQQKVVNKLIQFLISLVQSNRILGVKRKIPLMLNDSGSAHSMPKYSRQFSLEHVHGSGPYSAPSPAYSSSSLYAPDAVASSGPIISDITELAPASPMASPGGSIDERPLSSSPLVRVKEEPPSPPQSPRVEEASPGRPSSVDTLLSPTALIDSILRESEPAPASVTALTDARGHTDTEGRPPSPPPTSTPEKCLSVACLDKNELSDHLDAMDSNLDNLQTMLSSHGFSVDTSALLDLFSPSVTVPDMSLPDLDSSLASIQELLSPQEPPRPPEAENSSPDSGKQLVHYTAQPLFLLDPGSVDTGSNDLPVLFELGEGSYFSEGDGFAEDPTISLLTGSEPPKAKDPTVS
# CRX, sequence (O43186 whole entry): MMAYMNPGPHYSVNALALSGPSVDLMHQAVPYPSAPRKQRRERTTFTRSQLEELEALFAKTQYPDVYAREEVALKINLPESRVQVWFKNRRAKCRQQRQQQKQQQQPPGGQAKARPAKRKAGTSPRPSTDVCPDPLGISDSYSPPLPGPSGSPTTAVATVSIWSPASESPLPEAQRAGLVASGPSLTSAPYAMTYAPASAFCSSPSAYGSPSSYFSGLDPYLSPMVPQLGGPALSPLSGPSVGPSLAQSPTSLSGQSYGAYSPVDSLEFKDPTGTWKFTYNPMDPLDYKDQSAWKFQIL
# ETV6, sequence (P41212 whole entry): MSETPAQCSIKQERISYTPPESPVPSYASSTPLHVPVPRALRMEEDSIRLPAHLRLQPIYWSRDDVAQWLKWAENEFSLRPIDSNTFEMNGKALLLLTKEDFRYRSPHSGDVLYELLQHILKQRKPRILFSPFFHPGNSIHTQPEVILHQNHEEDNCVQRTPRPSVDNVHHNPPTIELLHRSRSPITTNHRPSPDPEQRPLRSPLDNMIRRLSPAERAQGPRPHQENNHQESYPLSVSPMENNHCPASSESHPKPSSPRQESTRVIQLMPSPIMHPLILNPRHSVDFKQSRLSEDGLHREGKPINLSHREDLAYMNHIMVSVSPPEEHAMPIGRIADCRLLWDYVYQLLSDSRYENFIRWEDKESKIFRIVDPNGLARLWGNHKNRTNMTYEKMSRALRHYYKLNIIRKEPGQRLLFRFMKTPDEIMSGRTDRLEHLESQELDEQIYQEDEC
# ETV5, sequence (P41161 whole entry): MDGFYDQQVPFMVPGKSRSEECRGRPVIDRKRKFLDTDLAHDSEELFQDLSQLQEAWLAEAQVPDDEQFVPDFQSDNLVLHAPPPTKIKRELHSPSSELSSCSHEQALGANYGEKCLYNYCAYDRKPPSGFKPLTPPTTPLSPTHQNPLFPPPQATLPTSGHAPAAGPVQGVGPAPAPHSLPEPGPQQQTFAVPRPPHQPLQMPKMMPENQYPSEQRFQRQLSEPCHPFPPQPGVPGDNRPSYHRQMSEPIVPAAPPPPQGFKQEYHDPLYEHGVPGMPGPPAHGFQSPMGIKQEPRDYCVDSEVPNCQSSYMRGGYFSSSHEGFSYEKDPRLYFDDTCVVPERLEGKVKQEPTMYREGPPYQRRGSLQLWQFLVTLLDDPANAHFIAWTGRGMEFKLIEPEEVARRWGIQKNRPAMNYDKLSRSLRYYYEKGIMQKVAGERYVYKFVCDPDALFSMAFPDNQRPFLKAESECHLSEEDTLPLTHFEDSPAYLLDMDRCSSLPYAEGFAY
# ETV1, sequence (P50549 whole entry): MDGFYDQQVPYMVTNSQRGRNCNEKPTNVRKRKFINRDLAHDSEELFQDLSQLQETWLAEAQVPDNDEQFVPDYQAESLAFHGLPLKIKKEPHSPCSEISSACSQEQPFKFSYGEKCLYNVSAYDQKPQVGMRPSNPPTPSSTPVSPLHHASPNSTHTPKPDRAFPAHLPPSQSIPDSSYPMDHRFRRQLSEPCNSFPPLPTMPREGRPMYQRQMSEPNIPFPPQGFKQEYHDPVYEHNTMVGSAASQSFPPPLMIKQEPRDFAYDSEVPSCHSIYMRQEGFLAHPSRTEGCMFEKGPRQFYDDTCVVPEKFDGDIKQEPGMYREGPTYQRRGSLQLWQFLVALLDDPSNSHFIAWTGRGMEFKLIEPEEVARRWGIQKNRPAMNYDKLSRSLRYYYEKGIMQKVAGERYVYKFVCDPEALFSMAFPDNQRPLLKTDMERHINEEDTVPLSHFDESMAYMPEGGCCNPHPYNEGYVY
# ELF4, sequence (Q99607 whole entry): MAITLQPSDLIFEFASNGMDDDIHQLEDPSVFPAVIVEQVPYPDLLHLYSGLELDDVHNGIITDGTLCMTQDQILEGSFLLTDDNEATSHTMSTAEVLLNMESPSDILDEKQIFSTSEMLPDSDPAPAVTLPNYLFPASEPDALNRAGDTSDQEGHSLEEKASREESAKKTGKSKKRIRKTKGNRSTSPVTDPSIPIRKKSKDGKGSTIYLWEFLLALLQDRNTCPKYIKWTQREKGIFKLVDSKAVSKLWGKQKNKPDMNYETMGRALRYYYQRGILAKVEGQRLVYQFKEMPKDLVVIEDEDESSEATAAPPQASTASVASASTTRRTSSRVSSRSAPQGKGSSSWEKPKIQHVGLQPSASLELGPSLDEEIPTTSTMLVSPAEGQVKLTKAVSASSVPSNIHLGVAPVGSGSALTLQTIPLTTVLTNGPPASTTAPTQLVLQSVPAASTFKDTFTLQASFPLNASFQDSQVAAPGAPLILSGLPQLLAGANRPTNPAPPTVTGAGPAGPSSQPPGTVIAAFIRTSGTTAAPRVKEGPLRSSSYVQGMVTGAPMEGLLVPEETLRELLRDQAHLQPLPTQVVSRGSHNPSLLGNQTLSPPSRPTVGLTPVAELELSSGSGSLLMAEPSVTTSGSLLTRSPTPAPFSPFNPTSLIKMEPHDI
sequence,measurement,setting,value
ATCCTC,binding signal,[1],"1.48 fold enrichment (6-mer frequency, TF over GST control)"
same,binding signal,[2],"1.46 fold enrichment (6-mer frequency, TF over GST control)"
same,binding signal,[3],"1.67 fold enrichment (6-mer frequency, TF over GST control)"
same,binding signal,[4],"1.31 fold enrichment (6-mer frequency, TF over GST control)"
same,binding signal,[5],"1.47 fold enrichment (6-mer frequency, TF over GST control)"
same,binding signal,[6],"1.39 fold enrichment (6-mer frequency, TF over GST control)"
same,binding signal,[7],"1.68 fold enrichment (6-mer frequency, TF over GST control)"
same,binding signal,[8],"1.42 fold enrichment (6-mer frequency, TF over GST control)"
same,binding signal,[9],"2.46 fold enrichment (6-mer frequency, TF over GST control)"
same,binding signal,[10],"1.55 fold enrichment (6-mer frequency, TF over GST control)"
same,binding signal,[11],"1.34 fold enrichment (6-mer frequency, TF over GST control)"
same,binding signal,[12],"1.53 fold enrichment (6-mer frequency, TF over GST control)"
same,binding signal,[13],"1.41 fold enrichment (6-mer frequency, TF over GST control)"
same,binding signal,[14],"1.56 fold enrichment (6-mer frequency, TF over GST control)"
same,binding signal,[15],"1.46 fold enrichment (6-mer frequency, TF over GST control)"
same,binding signal,[16],"1.95 fold enrichment (6-mer frequency, TF over GST control)"
same,binding signal,[17],"1.51 fold enrichment (6-mer frequency, TF over GST control)"
same,binding signal,[18],"1.37 fold enrichment (6-mer frequency, TF over GST control)"
